The target in experiment [1] is Lysosomal acid glucosylceramidase (Homo sapiens) (UniProt P04062). Put plainly: Glucocerebrosidase-p2 (AID 348; in the data active = potency below about 10 µM; also: potency is read from the fitted curve at half-maximal effect). As to conditions: purified GBA, blue fluorogenic substrate, 40 min. In outline: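 Compounds titrated from 0.6 nM upwards against 0.2 nM enzyme in pH 5.9 citric acid/KH2PO4, taurocholate, tween-20; blue fluorogenic substrate 80 uM, 40 min room temperature, stopped and read Ex 365/Em 440 for AC50.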

Experiment [2] can be described thus: AP1 Signaling Pathway (AID 357).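 Also: ME-180 reporter cells stimulated with EGF at its EC50 level; % is scaled to controls: 0 for no effect and ±100 for the full control effect.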 As to conditions: ME-180 AP-1-bla reporter, EGF-induced, beta-lactamase ratio, 5 h; at 7.69 µM (top of the series) unless noted. In a few lines:
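First, ME-180 AP-1-bla cells were cultured overnight at 37 °C in low-serum Opti-MEM. Next, titrated compounds with EC50 EGF were incubated 5 hours. Finally, CCF4 was added for 2.5 hours and the 460/530 nm ratio recorded.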

For experiment [3], the target named is Cytochrome P450 1A2 (Homo sapiens) (UniProt P05177). Put plainly: p450-cyp1a2 (AID 410; calls by dose curve; also: potency is read from the fitted curve at half-maximal effect;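 as to activity change, negative = inhibition: -100% = full effect of reference inhibitor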). As to conditions: recombinant CYP1A2, luciferin-ME demethylation, luminescence; series mostly up to 11.4 µM. In a few lines:
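Human CYP1A2 (20nM) demethylated Luciferin-ME at its Km (100uM) in 100mM KPO4. After 10 min compound preincubation, NADPH regeneration ran the reaction 60 min at room temperature. Luciferin was read by luminescence, normalized to 57 uM furafylline.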

A short description of experiment [4]: NFAT Signaling Pathway (AID 444).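 Also: carbachol stimulus at about its EC50 of 1 µM final; % is scaled to controls: 0 for no effect and ±100 for the full control effect.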 To be noted: Jurkat NFAT-bla M1, carbachol, beta-lactamase ratio, 5 h; at 7.69 µM (top of the series) unless noted. In a few lines: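 Jurkat cells carrying an NFAT-driven β-lactamase reporter and co-transfected muscarinic M1 receptor were treated with compound plus carbachol (1 uM final, an EC50 level) for 5 h at 37 °C. CCF4 loading followed for 1 h at RT; 460/530 nm ratio gave %activity.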

Experiment [5] in a line: Stat Signaling Pathway (AID 446).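 Also: ME-180 cervical cancer cells given 40 pM IL-6 alongside compound; SIE-controlled beta-lactamase reporter measured as 460/530 nm FRET emission ratio; % is scaled to controls: 0 for no effect and ±100 for the full control effect.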 As to conditions: ME-180 (cervical carcinoma) SIE beta-lactamase reporter, IL-6 stimulated, 5 h; at 7.69 µM (top of the series) unless noted. In outline:
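ME-180 cells carrying a SIE-driven beta-lactamase reporter are stimulated with 40 pM IL-6 for 5 h at 37C in the presence of compound. The 460/530 nm FRET substrate ratio is read after 2.5 h at RT. Data are normalised to 300 pM IL-6 and to 125 nM JAK inhibitor controls.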

Experiment [6] has as its target Glucocorticoid receptor (Homo sapiens) (UniProt P04150). Put plainly: GR-GFP Redistribution (AID 450;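 active = compounds whose dose series gives a full or clear partial fitted curve of increased nuclear translocation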; also: potency is read from the fitted curve at half-maximal effect). As to conditions: U2OS GR-GFP nuclear translocation, laser cytometry, 2 h.
The target is the same in experiment [7]. Put plainly: GR-EFC Redistribution (AID 451; calls by dose curve; also: potency is read from the fitted curve at half-maximal effect). To be noted: CHO-K1 GR-EFC translocation, beta-gal luminescence, 2 h. In a few lines: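 CHO-K1 cells stably expressing nuclear-localized β-gal enzyme acceptor and GR fused C-terminally to the enzyme donor fragment; ligand-driven nuclear translocation restores β-gal by complementation. Compounds titrated up to 46 uM final, 2 h at 37 °C; luminescence read.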

The target in experiment [8] is Mitogen-activated protein kinase 10 (Mus musculus) (UniProt Q61831). Put plainly: JNK3 AlphaScreen Assay (AID 530).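 Also: kinase came from lysate of stimulated human HepG2 cells; % is scaled to controls: 0 for no effect and ±100 for the full control effect.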 To be noted: JNK3 lysate, c-Jun phosphorylation; series mostly up to 11.4 µM. In a few lines: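 JNK3 came from HepG2 lysates pre-activated with IL-1beta and TNF-alpha and phosphorylated biotinylated GST-cJun (1-79) at 10 uM ATP, pH 7.6, room temperature. Compounds were titrated. AlphaScreen signal used anti-phospho-cJun (Ser73) antibody.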

Experiment [9] has as its target 3',5'-cyclic-AMP phosphodiesterase 4B (Homo sapiens) (UniProt Q07343). The experiment can be described thus: qHTS Assay for Inhibitors of PDE-IV (AID 607; active = well fitted activation curve with a large enough effect in the main read-out, with a control signal flat, not every such curve was filed as active; also: % of control where 0% means no effect). As to conditions: HEK293 ACTOne CNG channel cells, membrane potential fluorescence; series mostly up to 22.9 µM. In a few lines:
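HEK293 ACTOne cells with CNG channel (1000/well), endogenous PDE4; membrane potential dye, compounds up to 22.9 uM final. Fluorescence Ex 535/Em 590; RO 20-1724 (100 uM final) as reference.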

Experiment [10] concerns the target Cytochrome P450 2C9 (Homo sapiens) (UniProt P11712). The experiment can be described thus: qHTS Assay for Inhibitors and Substrates of Cytochrome P450 2C9 (AID 883; active = well fitted inhibition curve with a large enough effect; also: nearly all actives have a fitted effect of over 60% in size; also: potency is read from the fitted curve at half-maximal effect). As to conditions: recombinant CYP2C9, luciferin-H luminescence, 60 min; series mostly up to 11.4 µM. In a few lines:
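A luminogenic readout tracked human CYP2C9 (10nM) converting deoxyluciferin (100uM, at KM) in 25mM KPO4 during 60 min at 37C with regenerated NADPH. Values normalized to 57uM sulphaphenazole as complete inhibition.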
In general terms: Quantitative high-throughput screening tests each substance at several concentrations.

The target in experiment [11] is Cytochrome P450 3A4 (Homo sapiens) (UniProt P08684). Put plainly: qHTS Assay for Inhibitors and Substrates of Cytochrome P450 3A4 (AID 884; active = well fitted inhibition curve with a large enough effect; also: nearly all actives have a fitted effect of over 50% in size; also: potency is read from the fitted curve at half-maximal effect). To be noted: recombinant CYP3A4, Luciferin-PPXE luminescence; series mostly up to 57.1 µM. In outline:
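20 nM human CYP3A4 with 25 uM Luciferin-PPXE (at KM) in 200 mM KPO4, preincubated 10 min with compound; NADPH regeneration started a 60 min RT reaction. Luciferin detected by luminescence, normalized to 57 uM ketoconazole as full inhibition.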

In experiment [12] the target is Cytochrome P450 2D6 (Homo sapiens) (UniProt P10635). Put plainly: qHTS Assay for Inhibitors and Substrates of Cytochrome P450 2D6 (AID 891; active = well fitted inhibition curve with a large enough effect;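 also: luciferin methyl ether substrate demethylated by CYP2D6 with NADPH regeneration; % is scaled to controls: 0 for no effect and ±100 for the full control effect; nearly all actives have a fitted effect of over 60% in size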). To be noted: recombinant CYP2D6, luciferin-ME EGE luminescence; series mostly up to 11.4 µM. In a few lines: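 Human CYP2D6 (5 nM) with 30 uM Luciferin-ME EGE (at Km) in 100 mM KPO4, compound preincubated 10 min, then NADPH regeneration system for 60 min at room temperature. Luciferin read by luminescence; normalized to 1.43 uM quinidine.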

Experiment [13] deals with Cytochrome P450 2C19 (Homo sapiens) (UniProt P33261). The experiment can be described thus: qHTS Assay for Inhibitors and Substrates of Cytochrome P450 2C19 (AID 899; active = well fitted inhibition curve with a large enough effect; also: nearly all actives have a fitted effect of over 60% in size; also: potency is read from the fitted curve at half-maximal effect). As to conditions: recombinant CYP2C19, luciferin-H EGE luminescence; series mostly up to 11.4 µM. In outline: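 NADPH-dependent conversion of Luciferin-H EGE (10uM, at KM) by 5nM enzyme in 50mM KPO4, 60 min at 37C following 10 min compound preincubation. Stopped with luciferin detection buffer; luminescence read after 20 min.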

Each structure is given as a SMILES string. Unmarked numbers belong to inactive results. Records with an inconclusive call do not appear. Calls of active or inactive are those of the source. Unless noted, calls follow the shape of the dose curve; as a rule, active = well fitted curve in either direction with a large enough effect (not every such curve was filed as active); inconclusive = small, poorly fitted or top-dose-only effect, or another doubt; inactive = flat fitted curve, though single readings scatter. Some results are limits rather than exact numbers.

Cytochrome P450 2C19 (Homo sapiens), sequence (P33261 whole entry, looked up): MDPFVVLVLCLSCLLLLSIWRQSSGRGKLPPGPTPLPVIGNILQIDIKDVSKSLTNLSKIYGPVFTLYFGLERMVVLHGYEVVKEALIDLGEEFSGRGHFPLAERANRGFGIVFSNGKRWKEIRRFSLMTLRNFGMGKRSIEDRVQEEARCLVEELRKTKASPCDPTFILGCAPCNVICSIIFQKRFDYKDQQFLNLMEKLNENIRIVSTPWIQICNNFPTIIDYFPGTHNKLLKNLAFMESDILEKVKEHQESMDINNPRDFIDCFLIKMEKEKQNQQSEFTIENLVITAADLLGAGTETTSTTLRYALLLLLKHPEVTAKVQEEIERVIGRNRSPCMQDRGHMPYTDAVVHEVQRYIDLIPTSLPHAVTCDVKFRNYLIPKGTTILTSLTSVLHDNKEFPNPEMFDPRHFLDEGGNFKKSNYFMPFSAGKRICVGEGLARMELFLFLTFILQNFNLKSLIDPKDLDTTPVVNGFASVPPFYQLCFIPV
Cytochrome P450 2C9 (Homo sapiens), sequence (P11712 whole entry, looked up): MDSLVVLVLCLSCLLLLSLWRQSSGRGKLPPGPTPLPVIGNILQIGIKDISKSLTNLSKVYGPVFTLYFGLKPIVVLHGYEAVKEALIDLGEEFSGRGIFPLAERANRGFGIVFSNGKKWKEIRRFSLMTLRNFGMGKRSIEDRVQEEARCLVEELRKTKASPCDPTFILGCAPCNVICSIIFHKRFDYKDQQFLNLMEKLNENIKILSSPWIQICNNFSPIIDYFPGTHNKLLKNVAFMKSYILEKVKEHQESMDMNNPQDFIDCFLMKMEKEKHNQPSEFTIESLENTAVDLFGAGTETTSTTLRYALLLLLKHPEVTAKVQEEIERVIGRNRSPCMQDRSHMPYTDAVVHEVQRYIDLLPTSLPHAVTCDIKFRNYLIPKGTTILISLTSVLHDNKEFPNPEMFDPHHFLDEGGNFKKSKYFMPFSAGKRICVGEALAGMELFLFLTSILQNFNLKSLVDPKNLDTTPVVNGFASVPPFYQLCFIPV
Lysosomal acid glucosylceramidase (Homo sapiens), sequence (P04062 whole entry, looked up): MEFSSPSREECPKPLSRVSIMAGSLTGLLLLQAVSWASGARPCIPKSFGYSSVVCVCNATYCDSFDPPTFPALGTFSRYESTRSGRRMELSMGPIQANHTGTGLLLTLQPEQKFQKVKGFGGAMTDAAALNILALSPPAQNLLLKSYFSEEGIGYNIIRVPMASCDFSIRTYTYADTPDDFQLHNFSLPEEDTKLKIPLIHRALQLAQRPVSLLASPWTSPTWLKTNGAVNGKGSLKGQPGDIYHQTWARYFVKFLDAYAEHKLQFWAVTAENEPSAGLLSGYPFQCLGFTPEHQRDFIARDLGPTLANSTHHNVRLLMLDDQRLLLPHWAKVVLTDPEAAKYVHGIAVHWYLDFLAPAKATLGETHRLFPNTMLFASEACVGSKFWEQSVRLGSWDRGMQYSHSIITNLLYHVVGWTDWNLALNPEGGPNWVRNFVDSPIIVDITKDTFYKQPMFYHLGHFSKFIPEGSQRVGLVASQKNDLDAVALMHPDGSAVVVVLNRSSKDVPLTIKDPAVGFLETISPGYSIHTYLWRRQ
Cytochrome P450 3A4 (Homo sapiens), sequence (P08684 whole entry, looked up): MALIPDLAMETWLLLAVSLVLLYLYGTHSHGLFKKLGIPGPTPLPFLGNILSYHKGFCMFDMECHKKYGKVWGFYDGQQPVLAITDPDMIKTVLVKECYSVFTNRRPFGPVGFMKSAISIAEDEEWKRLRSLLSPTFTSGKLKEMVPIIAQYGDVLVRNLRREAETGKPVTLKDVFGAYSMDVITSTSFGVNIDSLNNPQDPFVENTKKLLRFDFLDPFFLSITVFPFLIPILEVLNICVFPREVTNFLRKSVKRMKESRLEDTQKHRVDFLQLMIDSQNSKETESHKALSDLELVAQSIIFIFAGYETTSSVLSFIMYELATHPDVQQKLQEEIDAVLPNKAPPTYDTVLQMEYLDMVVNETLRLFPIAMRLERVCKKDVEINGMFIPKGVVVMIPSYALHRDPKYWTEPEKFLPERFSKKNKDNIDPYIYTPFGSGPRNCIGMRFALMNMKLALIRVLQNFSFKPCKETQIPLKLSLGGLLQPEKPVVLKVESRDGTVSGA
Cytochrome P450 2D6 (Homo sapiens), sequence (P10635 whole entry, looked up): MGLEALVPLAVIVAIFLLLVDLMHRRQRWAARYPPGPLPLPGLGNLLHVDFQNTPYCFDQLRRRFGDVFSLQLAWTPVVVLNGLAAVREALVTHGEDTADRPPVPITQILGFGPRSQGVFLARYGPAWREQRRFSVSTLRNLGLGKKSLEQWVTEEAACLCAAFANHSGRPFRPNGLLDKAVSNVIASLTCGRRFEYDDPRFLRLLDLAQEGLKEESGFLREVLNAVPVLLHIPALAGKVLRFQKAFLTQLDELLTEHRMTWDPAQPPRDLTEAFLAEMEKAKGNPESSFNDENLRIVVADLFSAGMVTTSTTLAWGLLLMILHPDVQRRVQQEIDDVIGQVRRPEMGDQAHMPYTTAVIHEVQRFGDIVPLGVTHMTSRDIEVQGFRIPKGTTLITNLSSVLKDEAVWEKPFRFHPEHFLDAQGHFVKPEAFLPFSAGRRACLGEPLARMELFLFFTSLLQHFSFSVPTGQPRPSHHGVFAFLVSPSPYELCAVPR
Glucocorticoid receptor (Homo sapiens), sequence (P04150 whole entry, looked up, the tested form may be a part): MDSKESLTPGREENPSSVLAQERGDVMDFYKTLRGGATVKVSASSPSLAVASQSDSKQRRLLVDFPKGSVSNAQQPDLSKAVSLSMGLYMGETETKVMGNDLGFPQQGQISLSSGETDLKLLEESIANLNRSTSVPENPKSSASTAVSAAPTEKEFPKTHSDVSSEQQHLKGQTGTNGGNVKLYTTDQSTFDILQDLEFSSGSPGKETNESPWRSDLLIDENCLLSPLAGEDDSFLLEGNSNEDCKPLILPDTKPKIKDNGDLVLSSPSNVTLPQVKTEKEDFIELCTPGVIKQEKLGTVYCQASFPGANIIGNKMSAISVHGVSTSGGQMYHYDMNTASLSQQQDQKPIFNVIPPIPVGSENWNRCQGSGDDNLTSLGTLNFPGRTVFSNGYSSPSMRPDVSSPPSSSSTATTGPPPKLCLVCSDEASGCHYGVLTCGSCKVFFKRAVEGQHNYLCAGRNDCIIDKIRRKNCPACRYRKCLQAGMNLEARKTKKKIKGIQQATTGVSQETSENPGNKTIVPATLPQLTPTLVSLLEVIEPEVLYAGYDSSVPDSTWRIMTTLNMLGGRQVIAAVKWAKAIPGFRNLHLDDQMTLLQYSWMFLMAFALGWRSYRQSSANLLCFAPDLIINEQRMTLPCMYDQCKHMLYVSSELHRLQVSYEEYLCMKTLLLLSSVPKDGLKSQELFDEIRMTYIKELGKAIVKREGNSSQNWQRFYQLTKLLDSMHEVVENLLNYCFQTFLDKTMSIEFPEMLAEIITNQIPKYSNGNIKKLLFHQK
Cytochrome P450 1A2 (Homo sapiens), sequence (P05177 whole entry, looked up): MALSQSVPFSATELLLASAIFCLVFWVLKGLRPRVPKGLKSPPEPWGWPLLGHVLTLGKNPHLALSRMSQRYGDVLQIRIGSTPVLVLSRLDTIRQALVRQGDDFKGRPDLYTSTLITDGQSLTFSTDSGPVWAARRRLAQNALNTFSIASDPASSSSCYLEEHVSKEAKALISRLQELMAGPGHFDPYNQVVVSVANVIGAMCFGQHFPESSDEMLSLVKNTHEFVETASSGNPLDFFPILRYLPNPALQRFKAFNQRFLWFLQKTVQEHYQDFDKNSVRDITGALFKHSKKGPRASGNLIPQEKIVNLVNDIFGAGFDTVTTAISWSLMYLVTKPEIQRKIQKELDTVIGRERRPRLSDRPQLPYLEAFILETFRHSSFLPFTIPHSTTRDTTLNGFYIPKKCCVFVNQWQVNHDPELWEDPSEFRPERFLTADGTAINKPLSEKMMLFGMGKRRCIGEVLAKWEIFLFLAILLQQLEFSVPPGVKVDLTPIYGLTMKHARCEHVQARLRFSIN
3',5'-cyclic-AMP phosphodiesterase 4B (Homo sapiens), sequence (Q07343 whole entry, looked up): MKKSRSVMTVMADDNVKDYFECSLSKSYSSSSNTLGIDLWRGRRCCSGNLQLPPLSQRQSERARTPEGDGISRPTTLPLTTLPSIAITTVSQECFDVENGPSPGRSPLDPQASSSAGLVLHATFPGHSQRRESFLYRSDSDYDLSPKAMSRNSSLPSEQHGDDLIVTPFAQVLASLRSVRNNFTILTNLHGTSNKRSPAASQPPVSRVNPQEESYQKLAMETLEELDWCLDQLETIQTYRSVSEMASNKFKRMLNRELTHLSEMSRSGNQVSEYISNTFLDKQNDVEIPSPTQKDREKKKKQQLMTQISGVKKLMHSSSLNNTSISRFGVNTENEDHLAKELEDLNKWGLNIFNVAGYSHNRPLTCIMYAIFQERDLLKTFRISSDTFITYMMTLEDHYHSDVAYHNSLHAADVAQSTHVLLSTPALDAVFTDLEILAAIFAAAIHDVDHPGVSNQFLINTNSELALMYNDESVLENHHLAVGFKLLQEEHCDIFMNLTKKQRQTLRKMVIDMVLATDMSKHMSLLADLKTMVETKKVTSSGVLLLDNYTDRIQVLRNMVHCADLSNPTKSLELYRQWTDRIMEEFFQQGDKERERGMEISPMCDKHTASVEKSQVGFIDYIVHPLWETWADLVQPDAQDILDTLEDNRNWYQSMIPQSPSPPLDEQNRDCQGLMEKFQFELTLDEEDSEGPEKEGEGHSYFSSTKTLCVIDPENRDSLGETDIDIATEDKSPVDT

As for `Cc1cc(SCC(=O)c2ccccc2)nc2ccccc12`, the Potency is > 11.4 µM in experiment [1]; 0.398 µM (active) in experiment [3]; > 46 µM in [6]; > 9.22 µM in experiment [7]; 0.398 µM (active) in experiment [13]. In addition, the activity change, negative = inhibition was -8.06% in [2], 13.7% in experiment [4] and -103% [at 11.4 µM] in experiment [11]. In addition, in experiment [5], the activity, negative = inhibition is 9.67%. Moreover, the Potency entry in experiment [8], in experiment [9], in experiment [10] and in experiment [12] was “inactive” throughout.
In the case of `COc1ccc2c(Cl)cc(NC(=S)Nc3ccccc3)nc2c1`, the Potency in [1] is 10.6 µM; in experiment [3] it was 0.398 µM (active); in experiment [6] it was > 46 µM; in [7], > 9.22 µM. Besides, the activity change, negative = inhibition in experiment [2] was 9.58%; in experiment [4] it was 12.1%; in experiment [11] it was 67.2% [at 11.4 µM]. For the same compound, the activity, negative = inhibition in experiment [5] was 2.27%. The Potency result in experiment [8] and in experiment [9] was “inactive” in each case.
With `O=C(O)c1ccc(SSc2ccc(C(=O)O)cn2)nc1`, the Potency was > 11.4 µM in experiment [1]; 3.16 µM (active) in [3]; > 46 µM in [6]; > 9.22 µM in experiment [7]; 1.58 µM (active) in [10]; 2.51 µM (active) in [13]. Also, the activity change, negative = inhibition in [2] is -2.82%; in [4], 5.74%. In experiment [5], the activity, negative = inhibition is 15.8%. Further, the Potency entry in experiment [8] and in experiment [9] was “inactive” throughout.
On to `O=C1CNCCCN2CCN(CCCNCC(=O)Nc3ccc(cc3)S(=O)(=O)c3ccc(cc3)NC(=O)CNCCCN3CCN(CCCNCC(=O)Nc4ccc(cc4)S(=O)(=O)c4ccc(cc4)N1)CC3)CC2`, for which the Potency in [1] was > 11.4 µM; in experiment [6], > 46 µM; in experiment [7], > 9.22 µM. The results for the activity change, negative = inhibition in experiment [2] and in [4] were -2.18% and 13.1%, respectively. For the same compound, the Potency entry in [3], in experiment [8], in experiment [9], in experiment [10], in experiment [12] and in [13] was “inactive” throughout. Besides, the activity, negative = inhibition in experiment [5] was -11%.
Consider `COc1ccc(C[C@@H]2C(=O)N[C@H](C)C(=O)N(C)[C@@H]3Cc4ccc(cc4)Oc4cc(ccc4O)C[C@H](C(=O)N[C@@H](C)C(=O)N[C@H](C)C(=O)N2C)N(C)C3=O)cc1`, for which the Potency in [1] was > 11.4 µM; in experiment [6] it was > 46 µM; in experiment [7] it was > 9.22 µM; in [11], 3.98 µM (active). For the same compound, the activity change, negative = inhibition in [2] is -121% (active); in experiment [4] it was -132% (active). Moreover, the Potency entry in experiment [3], in [8] and in experiment [9] was “inactive” each time. Also, the activity, negative = inhibition in experiment [5] was -104% (active).
Turning to `O=C(O)/C(=C\c1ccccc1)Cc1ccccc1`, the Potency in experiment [1] is > 11.4 µM; in experiment [6] it was > 46 µM; in experiment [7], > 9.22 µM. For the same compound, the figures for the activity change, negative = inhibition in [2], in [4] and in [11] were -5.32%, 3.67% and 30.2% [at 11.4 µM], respectively. In addition, the Potency result in [3], in experiment [8] and in [9] was “inactive” throughout. Also, in [5], the activity, negative = inhibition is 5.03%.
For `Nc1nc(N)nc(CCCCc2nc(N)nc(N)n2)n1`, the results for the Potency in experiment [1], in [6] and in [7] were > 11.4 µM, > 46 µM and > 9.22 µM, respectively. The activity change, negative = inhibition was 4.24% in [2], 8.1% [at 2.29 µM] in experiment [3] and 12.4% in [4]. In addition, the activity, negative = inhibition in experiment [5] was -0.633%. Also, the Potency result in [8], in experiment [9], in experiment [10], in experiment [12] and in experiment [13] was “inactive” in each case.

The record behind these values is PubChem BioAssay (NCATS).
